Most compounds without a hit are left out; they make up all but 4.1% or so of the library.
ssDAF12 agonist: S. stercoralis DAF-12 activation, primary screen. HEK293 ssDAF-12/GRIP1 lit1-tk-luc reporter, luminescence; % of 3 µM dafachronic acid response. activation, % at 6.8 µM. 370,000 tested, 1% active. AID 652126;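 active means activation above the mean over all tested compounds plus 3 SD, cut at about 0.9% in these data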;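 further: 0% = DMSO-only wells and 100% = 3 µM delta7-dafachronic acid wells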
DAX1 inh-1: DAX1 (NR0B1) inhibition, primary screen; HEK293T StAR-luciferase reporter, SF-1/DAX-1 repression relief; inhibition, % at 6.8 µM; 370,000 tested, 1.1% active; AID 652010;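 active means inhibition above the mean over all tested compounds plus 3 SD, cut at about 3.6% in these data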;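 further: 0% = DAX-1 cells with DMSO and 100% = cells lacking DAX-1 with DMSO; higher inhibition means more luminescence from relief of DAX-1 repression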
hgDAF-12 ag: hgDAF-12 agonism, primary luciferase screen; HEK293 GAL4-hgDAF12 UAS-luciferase reporter, agonist luminescence; normalized to butyrate control; activation, % at 6.8 µM; 370,000 tested, 1.8% active;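 active means activation above a cutoff set at the mean of all screened compounds plus 3 SD, cut at about 10% in these data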;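 further: 0% = DMSO wells and 100% = sodium butyrate wells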
DAX1 inh-2: inhibits human nuclear receptor DAX1; P51843; HEK293 Gal4-DAX1 luciferase reporter, luminescence; inhibition, % at 6.75 µM; 340,000 tested, 0.99% active; AID 504766;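 active means inhibition above the mean over all tested compounds plus 3 SD, cut at about 4.2% in these data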;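 further: 0% = DAX1-transfected cells with DMSO and 100% = empty-vector control cells with DMSO; inhibition shows as a rise in luminescence from relieved DAX1 repression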
Target sequence (P51843 207-470 limits assumed): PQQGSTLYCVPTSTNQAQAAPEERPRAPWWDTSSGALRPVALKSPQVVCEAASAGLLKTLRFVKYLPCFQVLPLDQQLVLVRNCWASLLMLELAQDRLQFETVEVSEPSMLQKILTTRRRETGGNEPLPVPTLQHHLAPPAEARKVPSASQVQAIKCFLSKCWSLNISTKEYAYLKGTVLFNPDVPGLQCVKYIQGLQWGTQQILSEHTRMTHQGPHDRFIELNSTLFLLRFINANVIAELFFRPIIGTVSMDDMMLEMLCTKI
hcDAF12 agonist: H. contortus DAF-12 activation, primary screen; 370,000 tested, 1.4% active; activation, % at 6.8 µM; HEK293 hcDAF-12 lit1-tk-luc reporter, luminescence; 0% DMSO, 100% Δ7-dafachronic acid; AID 652067;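 active means activation above the mean of all tested compounds plus 3 SD, cut at about 5.5% in these data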;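 further: 100% = response to 3 µM Δ7-dafachronic acid high control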
LXRb hcDAF ctr: counter-screen for hcDAF-12 agonists: agonists of human LXR-beta; shares compounds with hcDAF12 agonist; HEK293 Gal4-LXR tk-luc reporter, luminescence, 24 h; normalized: DMSO 0%, positive control 100%; activation, % at 6.8 µM; 3,400 tested, under 10 active; AID 743027;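 active means mean percent activation of the reporter above a cutoff set as the average over tested compounds plus their standard deviation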
hcDAF12 conf: confirmation of H. contortus DAF-12 agonists | HEK293 hcDAF-12 lit1-tk-luc reporter, luminescence; % of Δ7-dafachronic acid response | activation, % at 6.8 µM | 3,400 tested, 61% active | shares compounds with hcDAF12 agonist;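 active means mean activation across triplicate tests above the threshold derived from the earlier primary screen, cut at about 5.5% in these data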;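 further: 0% = DMSO only wells and 100% = 3 µM Δ7-dafachronic acid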
hgDAF12 conf: hgDAF-12 agonism, confirmation assay. 3,300 tested, 80% active. HEK293 GAL4-hgDAF12 luciferase reporter, agonist mode; percent of butyrate response. activation, % at 6.8 µM. shares compounds with hgDAF-12 ag;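 active means mean activation over triplicate wells above the hit cutoff derived from the earlier primary screen, cut at about 11% in these data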;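 further: 0% = DMSO low control and 100% = 2 mM sodium butyrate high control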
LXRb DAF12 ctr: LXR-beta agonism as DAF-12 counter-screen | activation, % at 6.8 µM | shares compounds with hgDAF-12 ag | AID 743051 | 3,300 tested, under 10 active | HEK293 Gal4-LXR luciferase reporter, 24 h;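 active means mean activation of the triplicate above a set limit carried over from the primary screen, none filed active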
Active calls of the source: *; · = not tested or not shown.

SMILES	ssDAF12 agonist	DAX1 inh-1	hgDAF-12 ag	DAX1 inh-2	hcDAF12 agonist	LXRb hcDAF ctr	hcDAF12 conf	hgDAF12 conf	LXRb DAF12 ctr
Cc1cccnc1Nc1nc(-c2ccc(F)cc2)cs1	1.9*	3	18*	6.2*	10*	1	8.2*	16*	1
CCOC(=O)c1c(N)sc(C(=O)Nc2ccccc2)c1C	0	3	28*	-1	10*	2	8.9*	22*	1
O=[N+]([O-])c1ccc(NCc2ccccc2)nc1	0	0	6	1	5	·	·	·	·
COc1cccc(C=C2Cc3ccccc3C2=O)c1	-1	1	10	·	3	·	·	·	·
Cc1ccsc1/C=C/c1ccc2cccc(O)c2n1	1.8*	3	17*	3	15*	2	14*	22*	1
O=C(Nc1ccc2ccccc2c1)c1cccc(F)c1	0	3	14*	4	8.9*	1	7.3*	16*	1
[O-][n+]1c(/C=C/c2ccccc2)ccc2ccccc21	1.5*	2	14*	7.2*	13*	1	8.6*	21*	1
Cc1cccc(C(=O)n2c(=S)nc3cc(C)ccn32)c1	1	3.7*	16*	4.6*	6.6*	1	6.6*	13*	1
C/C(=N\Nc1ncc(Cl)cc1Cl)c1ccc(OC(F)F)cc1	-1	1	20*	0	6.6*	0	-1	0	0
Cc1cc(C)nc(Nc2ccc(O)cc2)n1	-1	0	-1	0	-1	·	·	·	·
Cc1cccc(-c2cnc3cccnn23)c1	-1	2	7	·	-2	·	·	·	·
NC(=O)c1ncn([C@@H]2O[C@H](C(=O)N[C@H](Cc3c[nH]c4ccccc34)C(=O)N3CCN(C(=O)C4CC4)CC3)[C@@H](O)[C@H]2O)n1	0	0	1	·	-1	·	·	·	·
NNC(=O)c1cccc(COc2ccccc2Br)c1	1.2*	3	16*	-3	7.2*	1	6.5*	15*	1
Cc1cccc(-c2nc3ccccc3c(=O)[nH]2)c1	-1	1	8	2	1	·	·	·	·
CC(=O)c1cc(-c2cccc([N+](=O)[O-])c2)c(=O)n2c1CCC2	0	0	4	·	-3	·	·	·	·
C/C(=N\NC(=O)c1cccc([N+](=O)[O-])c1)c1ccncc1	0	-1	4	-2	1	·	·	·	·
COc1cccc(N(C(=O)c2nc3nccc(C)n3n2)c2nc3ccccc3s2)c1	1.1*	4.0*	20*	1	8.4*	1	5	16*	1
COc1ccc2nc(N(CCN(C)C)C(=O)c3ccc4ccccc4c3)sc2c1	-1	0	1	0	2	·	·	·	·
O=C(N/N=C/c1c[nH]c2ccccc12)c1cc(-c2ccc(-c3ccccc3)cc2)n[nH]1	1	1	15*	1	7.8*	0	4	0	0
O=C(O)/C=C\C(=O)Nc1ccccc1C#Cc1ccc(Br)cc1	2.1*	3.8*	22*	3	16*	0	1	16*	1
O=C(NN=Cc1cccc([N+](=O)[O-])c1)c1cccc2ccccc12	0	0	-1	0	-2	·	·	·	·
CC(=O)Nc1ccc2c(c1)-c1ccc(F)cc1C2	-1	0	4	0	1	·	·	·	·
Cc1ccc2oc(-c3ccc(C)c(NC(=S)NC(=O)c4cccs4)c3)nc2c1	2.6*	3.9*	14*	4.7*	11*	1	8.9*	14*	1
Cc1ccc(Nc2nc(CSc3nnc(-c4ccncc4)n3C)cs2)cc1	0	4	16*	-2	7.3*	1	4	15*	0
Oc1cccc(/C=C/c2ccc3cccc(O)c3n2)c1	4.7*	3.6*	23*	3	26*	2	21*	28*	1
SMILES	ssDAF12 agonist	DAX1 inh-1	hgDAF-12 ag	DAX1 inh-2	hcDAF12 agonist	LXRb hcDAF ctr	hcDAF12 conf	hgDAF12 conf	LXRb DAF12 ctr
COc1cccc(NC(=O)c2ccc3c(c2)OCCO3)c1	1	2	14*	-3	11*	1	6.9*	16*	1
COc1cc(C=NNc2ccccc2)ccc1OC(=O)c1ccccc1	-1	0	-2	1	0	·	·	·	·
Cc1nc2nc(-c3cccs3)cn2nc1C	0	3	8	0	3	·	·	·	·
O=C(Nc1cc2ccccc2oc1=O)c1ccccc1	0	2	15*	·	11*	1	9.2*	5	1
COc1ccccc1-c1noc(-c2cccs2)n1	1	1	19*	2	8.7*	1	5	23*	1
O=C(N/N=C/c1c[nH]c2ccccc12)c1cc(-c2ccc3ccccc3c2)n[nH]1	0	-1	25*	-1	7.9*	0	2	5	0
Cc1cc(NC(=O)Nc2ccccc2F)ccc1Br	1	3	21*	3	7.1*	1	6.3*	18*	1
COc1cc(/C=C/C(=O)OCC(=O)NCCC2=CCCCC2)cc(OC)c1OC	-1	-2	0	2	-1	·	·	·	·
N#C/C(=C/c1cccs1)c1nc2ccccc2[nH]1	-1	0	18*	-1	6.8*	1	8.4*	14*	1
COc1cccc(NC(=O)c2ccc3c(c2)OCO3)c1	2.8*	3	14*	0	7.1*	1	8.2*	17*	1
CSc1ccccc1-c1nnc(-c2ccc(C)cc2)o1	1.7*	3	15*	2	10*	1	8.8*	15*	1
O=C(Nc1cnc2ccccc2c1)c1ccco1	0	3	15*	0	7.1*	2	4	18*	1
O=C(CN1CCCCCC1)Nc1ccccc1	-1	0	0	-1	-2	·	·	·	·

High-throughput results (PubChem BioAssay)
